Test results from PubChem BioAssay AID504444 (National Center for Advancing Translational Sciences (NCATS), 2011).
About 7,500 (2.1%) of roughly 360,000 compounds were called active. About 20% were inconclusive and are not listed. The entries come from a sample that favours actives as a whole. A number with no mark means an inactive call. Calls follow the shape of the dose curve; as a rule, active = well fitted inhibition curve with a large enough effect; inconclusive = small, poorly fitted or top-dose-only effect, or effect the other way; inactive = flat fitted curve, though single readings scatter.

Test: Nrf2 qHTS screen for inhibitors; also: nearly all actives have a fitted effect of over 60% in size
Details: A549 ARE-Fluc reporter, luciferase luminescence, 18-24 h; series mostly up to 46 µM; activity change, negative = inhibition: at the top concentration
Summary of the method: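 Two sequential reads on A549 ARE_Fluc cells exposed to compound for 18-24 h: a CellTiter-Fluor fluorescence read for viability, then a luciferase luminescence read for Nrf2/ARE activity.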
% is scaled to controls: 0 for no effect and ±100 for the full control effect; potency is read from the fitted curve at half-maximal effect.

Compound | activity change, negative = inhibition | Potency
CC1CC(C)CN(c2oc(-c3ccc(OCc4ccc(Cl)cc4)cc3)nc2C#N)C1 (stereo not drawn) | 1.72% | –
COC(=O)c1c(NC(=O)CSc2nncs2)sc2c1CCCCC2 | – | 18.4 µM (active)
CC(=O)Nc1ccc(S(=O)(=O)Nc2nc(-c3ccc(C(C)(C)C)cc3)cs2)cc1 | 12.6% | –
Cc1cc(C(=O)NC2CC(C)(C)Cc3c2cnn3-c2ccccc2)n[nH]1 (stereo not drawn) | 13.6% | –
COc1cccc(CNC(=O)C2CCC(CNS(=O)(=O)c3cccs3)CC2)c1 (stereo not drawn) | 6.28% | –
O=C(N/N=C/c1cccc([N+](=O)[O-])c1)c1ccncc1 | 1.68% | –
Cc1nc2ccccc2c(-c2ccccc2)c1C(=O)c1ccccc1 | – | 23.1 µM (active)
O=C(CCCn1c(SCC(=O)c2ccc(F)cc2)nc2ccccc2c1=O)NCc1ccco1 | – | 25.9 µM (active)
Cc1cc2n(n1)C(c1cc(C(C)(C)C)c(O)cc1O)Nc1ccccc1-2 (stereo not drawn) | 9.52% | –
CC1CC2=C(CC1/C=N/NC(N)=S)C(C)(C)CCC2 (stereo not drawn) | – | 23.1 µM (active)
COc1ccc(C(=O)C[n+]2ccc(C)cc2)cc1 | 3.08% | –
Cc1ccc(S(=O)(=O)NC(=O)Nc2nc(-c3ccc(F)c(F)c3)cs2)cc1 | 5.15% | –
COc1ccc(N2CCN(C(=O)CCSCc3ccccc3F)CC2)cc1 | -0.889% | –
CN(C)C(=S)N=c1ssc(=S)n1Cc1ccco1 | -1.23% | –
Cc1nc2ccc(NC(=O)c3cccc(S(=O)(=O)N4CCOCC4)c3)cc2s1 | – | 18.4 µM (active)
COc1ccc(C(=O)NC2CC(C)(C)Cc3c2cnn3-c2ccccc2)c(OC)c1 (stereo not drawn) | – | 18.4 µM (active)
Cc1ccc(S(=O)(=O)NC(N)=NCCC[C@@H](NC(=O)CNC(=O)c2ccccc2)C(=O)Nc2cc(C(F)(F)F)ccc2Cl)cc1 | 4.08% | –
Cc1ccc(-c2ccc(=O)n(Cc3ccc(F)cc3Cl)n2)cc1 | -26% | –
COc1ccc(N(C)S(=O)(=O)c2ccc3c(c2)CC(C)N3C(=O)C2CC2)c(OC)c1 (stereo not drawn) | -21.9% | –
CS(=O)(=O)N(CC(=O)N1CCCC1)Cc1ccccc1 | 0.0838% | –
CC(C)(CNC(=O)c1ccc(Cl)c(S(=O)(=O)N2CCc3ccccc3C2)c1)N1CCOCC1 | – | 13 µM (active)
CCc1ccc(Oc2coc3cc(OC(=O)c4cc5ccccc5oc4=O)ccc3c2=O)cc1 | – | 4.61 µM (active)
CCn1c(CN2CCC(C)CC2)nc2cc(NC(=O)c3ccccc3[N+](=O)[O-])ccc21 | -4.26% | –
CCN(CC)S(=O)(=O)c1ccc(C(=O)N=c2sc3cccc(OC)c3n2C)cc1 | 8.13% | –

Compound | activity change, negative = inhibition | Potency
CC(C)OC(=O)CN1CCN(c2ccc(Cl)cc2)CC1 | – | 16.4 µM (active)
COc1ccc(S(=O)(=O)N2CCc3ccccc32)cc1C(=O)Nc1cc(S(C)(=O)=O)ccc1Cl | 9.36% | –
CN(C)S(=O)(=O)c1ccc(NC(=O)N2CCOCC2)cc1 | 12.1% | –
Cc1cc(Br)ccc1NC(=O)c1sc2ncn(CC(=O)N3CCN(c4ccccn4)CC3)c(=O)c2c1C | – | 18.4 µM (active)
Oc1ccccc1-c1nc2ccc(Cl)cn2c1Nc1ccc2c(c1)OCCO2 | 18.1% | –
O=C1C=C(c2cccc(Cl)c2O)C[C@@H](c2ccc(F)cc2)C1 | 7.99% | –
O=C(O)c1ccc(CSc2nc3cccnc3n2Cc2cccc(F)c2)cc1 | -5.55% | –
CCCc1nc2sc3c(c2c(=O)n1NC(=O)CCCl)CCCC3 | – | 11.6 µM (active)
COc1ccc(NS(=O)(=O)c2ccc(Oc3c(C#N)cccc3C#N)cc2)cc1 | – | 13 µM (active)
COc1ccccc1CNC(=O)c1ccc(-n2c(C)cc3c2CCCC3)cc1 | -13.1% | –
CCN(CCCNC(=O)CSc1cc(=O)n(C)c2cc(Cl)ccc12)c1cccc(C)c1 | 0.522% | –
CCCSc1ncc(Cl)c(C(=O)Nc2sc3c(c2C(=O)NCCOC)CCCC3)n1 | -19.9% | –
Cc1ccc(CNC(=O)Cn2cnc3c(NCc4ccccc4)ncnc32)o1 | -7.86% | –
Cc1ccc(NC(=O)CCCNC(=O)c2ccc(Cl)cc2)cc1S(=O)(=O)N1CCOCC1 | -7.44% | –
O=C(Nn1c(-c2ccccc2)nc2ccccc2c1=O)c1ccc([N+](=O)[O-])cc1 | -12.6% | –
Cc1ccc(C(=O)NCCSc2c(C)[nH]c3ccccc23)cc1C | -4.57% [at 9.27 µM] | –
COc1ccc(-c2ccc3c(c2)C2CC3CCN2CCC#N)cc1 (stereo not drawn) | 0.991% | –
COc1cccc(NC(=O)CSc2cc(=O)n(C)c3ccc(Cl)cc23)c1 | -28% | –
Cc1ccccc1NC(=O)Cn1c(=O)n(CC2CCC(C(=O)NCCc3ccccc3)CC2)c(=O)c2ccccc21 (stereo not drawn) | 5.11% | –
Clc1ccc2c(c1)C1=C(C(c3ccncc3)O2)C(c2ccc(Br)cc2)n2ncnc2N1 (stereo not drawn) | – | 13 µM (active)
CN1CCN(S(=O)(=O)c2cccc(C(=O)O)c2)CC1 | 8.01% | –
N#CC1=C(N)Oc2cc(N)ccc2C1c1ccccc1 (stereo not drawn) | -15.3% | –
Cc1c(C(=O)N2CCCC2)oc2c1-c1nn(CC(=O)NCc3ccc(OC(C)C)cc3)cc1CC2 | – | 20.6 µM (active)
Cc1ccc2nc(/C(C#N)=C/c3ccccc3F)[nH]c2c1 | 16.3% | –

Compound | activity change, negative = inhibition | Potency
Cc1nnc(N2CCC(C(=O)Nc3ccc(F)cc3)CC2)c2nn(-c3ccc(Cl)cc3)c(C)c12 | -15.4% | –
Cc1ccc(Oc2nc(-c3ccccn3)nc3ccccc23)cc1 | -10.1% | –
CC(C)Cn1c(N)c(C(=O)COC(=O)CN2C(=O)C3CC=CCC3C2=O)c(=O)n(C)c1=O (stereo not drawn) | – | 4.61 µM (active)
Cc1ccc(NC(=O)c2cccc(S(=O)(=O)N3CCCc4ccccc43)c2)nc1 | – | 10.3 µM (active)
Nc1ccc2c(c1)C(=Cc1cccnc1)c1ccccc1-2 | 22.3% | –
CC(=O)Nc1ccc(C(=O)CSc2nc3ccc(C)cc3[nH]2)cc1 | 26.7% | –
Cc1cccc(S(=O)(=O)c2cn(Cc3ccccc3)c3cc(N4CCOCC4)c(F)cc3c2=O)c1 | -18.8% | –
CCCS(=O)(=O)N1CCC(n2c(C(F)(F)F)nc3cccnc32)CC1 | -6.94% | –
COc1ccccc1NC(=O)Nc1nc(CC(=O)Nc2ccccc2F)cs1 | -11.4% | –
CCn1c2ccccc2c2cc(CN3CCN(Cc4cccc(Cl)c4)CC3)ccc21 | 1.46% | –
CC(C)(C)c1cc(C(=O)N/N=C/c2ccc([N+](=O)[O-])s2)n[nH]1 | – | 20.6 µM (active)
COc1ccc(C(=O)NCCc2ccc(S(N)(=O)=O)cc2)cc1OC | 22.1% | –
COc1cc(OC)cc(-c2nc3nc(C)c(CCC(=O)Nc4ccccc4)c(C)n3n2)c1 | -0.881% | –
CCC(=O)OCCNc1nc(-c2ccccc2)nc2ccccc12 | 10.9% | –
COc1ccccc1S(=O)(=O)NCc1ccc(C(=O)N(C)Cc2ccc(F)cc2)cc1 | – | 23.1 µM (active)
O=C(c1ccc(Cl)c(Cl)c1)N1CCCC1 | 5.79% | –
CC(C)(c1ccccc1)c1ccc(OCCN)cc1 | 1.37% | –
CCCc1ccc(-c2c(C)sc(NC(=O)c3ccnn3C)c2C#N)cc1 | – | 13 µM (active)
O=C1c2ccccc2C(=O)C1c1ccccc1F | -0.356% | –
OCC(O)C1OCOC(C(O)CO)C1O (stereo not drawn) | -10.3% | –
Oc1ccc(-n2nnnc2SCc2c(F)cccc2Cl)cc1 | 2.72% | –
COc1ccc(CCNC(=O)CSc2nnc3ccc(-c4ccncc4)nn23)cc1 | -30% | –
COc1ccc(C(=O)OCC(=O)N2CC(=O)Nc3ccccc32)cc1Br | -7.14% | –
Cc1ccc(NC(=O)COC(=O)C2CC2)cc1S(=O)(=O)N1CCOCC1 | 8.96% | –

Compound | activity change, negative = inhibition | Potency
O=C(Nc1ccc(NC(=O)c2ccc3c(c2)OCO3)cc1)c1cccc(Cl)c1 | 3.66% | –
CCC(=O)N1CCc2cc(Br)cc(S(=O)(=O)CCC(=O)N3CCN(c4ccc(F)cc4)CC3)c21 | 3.12% [at 9.27 µM] | –
COc1ccc(N=C2C=CC(=O)O2)cc1 | 2.45% | –
CCc1ccccc1NC(=O)Cn1c(=O)n(CC2CCC(C(=O)NCCc3ccccc3)CC2)c(=O)c2ccccc21 (stereo not drawn) | 15.4% | –
O=C(c1ccco1)N(Cc1cccs1)c1ccc(O)cc1 | -5.51% | –
Cc1ccccc1Nc1nn2c(=O)c3ccc(C(=O)NCCc4ccc(Cl)cc4)cc3nc2s1 | -7.63% | –
Cc1ccc(S(=O)(=O)NCC2CCC(C(=O)N3CCOCC3)CC2)cc1 (stereo not drawn) | 2.72% | –
COc1ccccc1-c1cc2nc(C)c(CCC(=O)NC3CCCCC3)c(C)n2n1 | -10.5% | –
O=C(Nc1ccn(Cc2ccccc2F)n1)c1ccc(COc2ccc(Cl)cc2Cl)o1 | – | 25.9 µM (active)
Cc1cccc(C(C)C)c1NC(=O)C(NS(=O)(=O)c1cccc2nsnc12)c1ccccc1 (stereo not drawn) | 4.2% | –
O=c1c([N+](=O)[O-])cc(C(F)(F)F)cn1Cc1cccc(Cl)c1 | -25.9% | –
Cc1cccc(C(=O)OCC(=O)NC(C)C2CC3CCC2C3)c1O (stereo not drawn) | -2.64% | –
COc1ccc(NS(=O)(=O)c2ccc3oc(SCC(N)=O)nc3c2)cc1 | – | 23.1 µM (active)
O=C(NCCCN1CCOCC1)c1cn(-c2ccccc2)nc1-c1ccc(F)cc1 | -5.73% | –
CCOC(=O)c1ccc(CSc2nnc3cc(C)c4ccccc4n23)cc1 | 15% | –
Cc1oc(C)c2c(=O)cc(-c3ccc4c(c3)OCO4)cc(OC(=O)c3ccc(Cl)cc3)c12 | 11.9% | –
C=CC[C@@H](CC(=O)N[C@H](CO)Cc1ccccc1)C(=O)N[C@@H](COC(=O)[C@@H](CC=C)Cc1ccc(F)cc1)Cc1c[nH]c2ccccc12 | 5.43% | –
CCCN(CCC)CCCNC(=O)Cn1ncc2c3ccccc3n(Cc3ccccc3)c2c1=O | 13.4% | –
CCOc1ccc(NC(=O)c2c(NC(=O)Cc3ccccc3)sc3c2CCCCC3)cc1 | -17.2% | –
COc1cccc(CNCCSc2nnnn2C)c1OCc1ccccc1Cl | -11.2% | –
C=Cc1ccc(Cn2c(C(=O)O)c(CNC3CCCC3)c3ccc(C)cc32)cc1 | -0.54% | –
